Only some compounds are listed: those with a hit (about 0.4% of all), similar ones and a draw of the others.
HRas wt GTP bind: modulators of GTP binding to HRas wildtype, primary screen, biochemical, bead-based flow cytometry, multiplex. GTPase HRas (Homo sapiens), P01112. GST-Ras wt beads, Bodipy-FL-GTP binding; actives lie on both sides. GTP binding activity, % at 10 µM. 190,000 tested, 0.14% active. AID 759, 2007;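 active = GTP binding activity at least 20% away from the 100% baseline, either lowered as inhibitor or raised as activator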;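 also: 0% = unlabeled GTP competition control and 100% = no-compound control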
Target sequence (P01112 whole entry, looked up): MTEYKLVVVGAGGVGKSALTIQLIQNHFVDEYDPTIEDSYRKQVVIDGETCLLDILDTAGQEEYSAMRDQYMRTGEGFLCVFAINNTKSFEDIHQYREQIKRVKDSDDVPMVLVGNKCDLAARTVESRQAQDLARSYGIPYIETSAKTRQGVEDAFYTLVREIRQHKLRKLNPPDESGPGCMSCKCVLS
Cdc42 wt GTP: modulators of GTP binding to wildtype Cdc42, primary screen, biochemical, multiplex bead flow cytometry, Bodipy-GTP; 190,000 tested, 0.2% active; Cell division control protein 42 homolog (Homo sapiens), P60953; GST-Cdc42 beads; actives lie on both sides; AID 761, 2007; percent activity (GTP binding), % at 10 µM;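 active = percent activity GTP binding at least 20 points away from the 100% baseline, either down as inhibitor or up as activator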;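 also: median bead fluorescence of bound Bodipy-FL-GTP at 100 nM; 0% = excess unlabeled GTP control and 100% = no compound control; below 100% means less GTP binding so inhibitor and above means activator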
Target sequence (P60953 whole entry, looked up): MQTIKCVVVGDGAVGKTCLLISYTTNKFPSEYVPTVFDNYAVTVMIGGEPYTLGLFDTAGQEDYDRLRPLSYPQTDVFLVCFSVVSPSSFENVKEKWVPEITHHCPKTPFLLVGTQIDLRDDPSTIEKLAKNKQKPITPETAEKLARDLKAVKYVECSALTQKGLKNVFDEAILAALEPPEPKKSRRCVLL
Rab7 wt modul: modulators of GTP binding to Rab7, primary screen, biochemical, wildtype, multiplex bead flow cytometry; Rab7 GTPase wild type (dog), Bodipy-FL-GTP binding; GST-Rab7 beads, fluorescent GTP binding; actives lie on both sides; untreated = 100%, excess cold GTP = 0%; GTP binding activity (percent of control), % at 10 µM; 190,000 tested, 0.055% active; AID 758, 2007;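 active = fluorescent GTP binding to Rab7 beads changed by at least 20 points from the 100% baseline, either direction, mostly lower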;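 also: median green fluorescence of bound Bodipy-FL-GTP per Rab7 bead population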
Rac1 act GTP bind: GTP binding modulators of activated mutant Rac1, primary screen, biochemical, bead-based flow cytometry, multiplex, fluorescent GTP | 190,000 tested, 0.11% active | AID 764, 2007 | percent activity (GTP binding), % at 10 µM | GST-Rac1 activated beads; actives lie on both sides; 100% means binding = to untreated wells;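 active = GTP binding at least 20 percentage points away from the 100% baseline, in either direction, so actives lie on both sides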
Rab2A wt mod: modulators of GTP binding to Rab2A wildtype, primary screen, biochemical, dog, bead-based flow cytometry, multiplex; GST-Rab2 wt beads, Bodipy-GTP binding; GTP binding activity, % at 10 µM; 190,000 tested, 0.19% active; AID 760, 2007;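 active = GTP binding activity at least 20 points away from 100%, either lowered or raised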;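 also: 0% = beads with excess unlabeled GTP and 100% = no-compound control corrected for plate trend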
Rac1 wt modul: wildtype Rac1 GTP binding modulators, primary screen, biochemical, GST-Rac1 beads, flow cytometry, multiplex; Ras-related C3 botulinum toxin substrate 1 (Homo sapiens), P63000; fluorescent GTP binding; actives lie on both sides; 0 = cold GTP competed, 100 = untreated; GTP binding activity (% of control), % at 10 µM; 190,000 tested, 0.27% active; AID 757, 2007;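 active = GTP binding activity at least 20 points away from the 100% control level, either lower or higher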
Numbers without * were called inactive; [ ] = dose if it differs, or a comment.

SMILES	HRas wt GTP bind	Cdc42 wt GTP	Rab7 wt modul	Rac1 act GTP bind	Rab2A wt mod	Rac1 wt modul
Cc1ccc(-n2c(SCC(N)=O)nnc2-c2cccnc2)c(C)c1	101.0	102.0	105.0	100.0	104.0	107.0
COc1ccc2c3c(cccc13)C(=O)N(O)C2=O	84.0	91.0	89.0	90.0	82.0	79.0*
COc1cccc(-n2c(SCC(=O)NCCC3=CCCCC3)nc3n[nH]c(C)c3c2=N)c1	73.0*	75.0*	87.0	89.0	76.0*	88.0
O=C(N/N=C/c1ccc2nccnc2c1)c1cccc([N+](=O)[O-])c1	88.0	82.0	97.0	89.0	86.0	77.0*
COc1ccc(N(C)C2=NS(=O)(=O)c3ccccc32)cc1	100.0	101.0	98.0	97.0	99.0	104.0
CCn1nc(C(=O)OCC(=O)c2cc(C)n(Cc3cccs3)c2C)c2ccccc2c1=O	83.0	77.0*	82.0	74.0*	76.0*	78.0*
Cc1ccc(/C=N/NC(=O)C2CCN(Cc3ccc(F)cc3Cl)CC2)o1	99.0	104.0	78.0*	101.0	100.0	102.0
O=C(O)c1ccccc1SCc1ccc2c(c1)OCO2	123.0*[activator]	135.0*[activator]	121.0*[activator]	127.0*[activator]	127.0*[activator]	135.0*[activator]
COCCCNc1c2c3c(cccc3[nH]c1=O)C(=O)c1ccccc1-2	84.0	86.0	87.0	90.0	82.0	84.0
Cc1ccc(-n2c(=O)cc(N3CCc4ccccc4C3)[nH]c2=O)cc1	107.0	110.0	104.0	106.0	107.0	126.0*[activator]
CC1CCN(C(C(=O)O)c2ccccc2)CC1 (stereo not drawn)	97.0	98.0	97.0	97.0	97.0	99.0
CCN(CC)S(=O)(=O)c1ccc2c(c1)c(=O)c(C(=O)NCc1ccco1)cn2C	92.0	95.0	95.0	91.0	92.0	95.0
O=C(c1ccccc1SCc1ccccc1)N1CCOCC1	98.0	98.0	107.0	98.0	100.0	103.0
C#CCNC(=O)C1=C[C@@H](C2CCCCC2)C[C@@H](OCCCCO)O1	96.0	92.0	100.0	97.0	98.0	95.0
COc1ccc(C)cc1NC(=O)c1cc2c(CO)cnc(C)c2oc1=N	98.0	95.0	100.0	95.0	98.0	100.0
N#C/C(=C\c1ccc(OCC(N)=O)cc1)S(=O)(=O)c1ccccc1	94.0	95.0	96.0	96.0	94.0	97.0
CCOc1ccc(C2C(C(=O)O)CCC(=O)N2C2CCCCC2)cc1 (stereo not drawn)	72.0*	72.0*	74.0*	73.0*	73.0*	71.0*
O=C(O)c1ccc(NS(=O)(=O)c2ccc3c(c2)C(=O)c2ccccc2C3=O)cc1	83.0	80.0	88.0	83.0	81.0	72.0*
CC1(C)OC(=O)C(=Cc2ccc(-c3ccc(S(N)(=O)=O)cc3)o2)C(=O)O1	88.0	92.0	98.0	85.0	92.0	88.0
CC(C)(C)NC(=O)CN(C(=O)C(=O)Nc1ccc2c(c1)OCCO2)C(C)(C)C	97.0	98.0	107.0	96.0	101.0	98.0
Cc1ccc(OCCn2cnc3cc([N+](=O)[O-])ccc3c2=O)cc1	82.0	79.0*	100.0	87.0	79.0*	90.0
CCCCCCn1nc(C(=O)OCC(=O)NC2CCS(=O)(=O)C2)c2ccccc2c1=O (stereo not drawn)	100.0	96.0	99.0	96.0	99.0	100.0
O=C(Nc1nnc(-c2ccc3c(c2)OCCO3)o1)c1ccc(Cc2ccccc2)cc1	85.0	80.0	86.0	79.0*	81.0	92.0
Cc1csc(SCC(=O)N(C)CC(=O)Nc2ccc(F)cc2)n1	97.0	95.0	93.0	95.0	95.0	97.0
CCCc1cc(=O)[nH]c(SCc2ccccc2)n1	102.0	102.0	103.0	99.0	101.0	104.0
O=S(=O)(Nc1ncn[nH]1)c1ccc2ccccc2c1	113.0	121.0*[activator]	112.0	113.0	110.0	126.0*[activator]

From PubChem BioAssay
